In PubChem BioAssay (Tox21):
Inconclusive results are not listed. Where a call stands in place of a potency, no number is given. A number with no mark means an inactive call. Calls of active or inactive are those of the source. Calls come from the whole dose curve; as a rule, active = well fitted activation curve with a large enough effect in the repeat runs; inconclusive = weak or mixed curves; inactive = no such curve, though single readings can be large or run the other way.

test: qHTS assay for small molecules that induce genotoxicity in human embryonic kidney cells expressing luciferase-tagged ATAD5 (AID 651632); settings: HEK293T ATAD5-luciferase induction, 16 h; series mostly up to 83.3 µM; activation: at the top concentration; note: nearly all actives have a fitted effect of over 15% in size
In short: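 ATAD5-luc HEK293T, 2,000 cells/well; cpd or DMSO pin-transferred; 16 hr, 37C/5% CO2; Amplite 30 min RT; luminescence.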
Potency is the fitted concentration of half-maximal effect.

Compound	Potency	activation [%]
Clc1cc(Cl)c(Cl)cc1Cl	inactive	–
NCc1cccc(CN)c1	inactive	–
CC[Si](OC(C)=O)(OC(C)=O)OC(C)=O	inactive	–
O=S(=O)(O)CCS	inactive	–
CCCCCCCCC	inactive	–
C=C1C2CCC(C2)C1(C)C (stereo not given)	inactive	–
OCCOCCOCCOCCO	inactive	–
C=C(C)C(=O)OCCC[Si](OC)(OC)OC	inactive	–
CS(=O)(=O)c1ccc([C@@H](O)[C@@H](CO)NC(=O)C(Cl)Cl)cc1	inactive	–
C=C(C#N)C(=O)OCC	–	-1.09
CCCCCCCCCCCCN	inactive	–
O=[N+]([O-])C(CO)(CO)CO	inactive	–
NCCc1ccc(O)c(O)c1	inactive	–
CC1=C(CC(=O)O)c2cc(F)ccc2/C1=C\c1ccc(S(C)=O)cc1 (stereo not given)	inactive	–
COC(=O)c1ccccc1O	inactive	–
O=C(O)c1cc(-c2ccccc2)nc2ccccc12	inactive	–
O=c1c(-c2ccc(O)cc2)coc2cc(O)ccc12	30.3 µM (active)	–
Cc1ccc(N)c(S(=O)(=O)O)c1	inactive	–
CCCCC/C=C\C/C=C\CCCCCCCC(=O)OC	inactive	–
C/C=C(C)/C=C/C=C(C)C	–	2.49
COC(=O)c1ccc(C(=O)OC)cc1	inactive	–
OC[C@@H](O)[C@@H](O)[C@H](O)[C@@H](O)CO	inactive	–
CC#C[C@]1(O)CC[C@H]2[C@@H]3CCC4=CC(=O)CCC4=C3[C@@H](c3ccc(N(C)C)cc3)C[C@@]21C	inactive	–
CCOC(=O)[C@H](CCc1ccccc1)N[C@@H](C)C(=O)N1Cc2ccccc2C[C@H]1C(=O)O	inactive	–
Nc1nc2ncc(CNc3ccc(C(=O)N[C@@H](CCC(=O)O)C(=O)O)cc3)nc2c(=O)[nH]1	inactive	–
